In PubChem BioAssay AID588856 (National Center for Advancing Translational Sciences (NCATS), 2011):
Several values for one entry are separate records, joined by “and”; a condition that tells them apart may be missing. Equal values may be shown once. The campaign covered roughly 410,000 compounds. About 3,100 (0.76%) were called active. Where a call stands in place of a potency, no number is given. The call rests on the fitted dose curve; in most records, active means well fitted cell-killing curve with a large enough effect; inactive means no such curve, though single readings can be large or run the other way. Many of the other results were omitted from the sample, so actives are more common in it than they were. The source holds several records for some structures; these can differ, active in one and inactive in another.

assay: qHTS for Inhibitors of TGF-b: Cytotox Counterscreen; settings: HepG2 CAGA-GFP viability, ATP luminescence, 18 h; series mostly up to 46.1 µM
Summary of the method: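 CellTiter-Glo luminescence gave cytotoxicity after 18 hours at 37 degrees C. The cells were HepG2 CAGA-GFP in 1% FBS DMEM, stimulated with 500 pg/mL TGF-beta after compound addition. %Activity was normalised to no-cell wells (complete cell-killing) and DMSO (no toxicity), and curves were fitted and classified.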
Potency means the concentration at half of the fitted maximal effect.

SMILES	Potency
CCOc1ccccc1NC(=O)CN1CCCN(Cc2cccc(Cl)c2)S1(=O)=O	inactive
CCc1ccc(C(=O)CC2(O)C(=O)N(CCc3ccccc3)c3ccc(Br)cc32)cc1 (centres undefined)	14.1 µM (active)
O=C(NC1=CC(=O)c2ccccc2C1=O)c1ccccc1	15.8 µM (active)
Cc1cccc(NC(=O)Nc2ccc3c(c2)OCO3)n1	22.4 µM (active)
CCc1nc2c(OCc3ccc(Cl)cc3Cl)cccn2c1N(C)C(=O)C(C)C	inactive
CCCCCCC1(C)NC(c2ccc3c(c2)OCO3)=CC(c2ccccc2O)N1 (centres undefined)	inactive
COc1ccc(C(CCN(Cc2ccc(OC)c(OC)c2)C(=O)CCl)c2ccccc2)cc1 (centres undefined)	11.2 µM (active)
COc1ccc(N2C(=O)CS(=O)(=O)C23C(=O)N(Cc2ccc(C)cc2)c2ccccc23)cc1Cl (centres undefined)	inactive
COc1cccc(CC2(CO)CCN(Cc3cnc(-c4cccc(C)c4)nc3)CC2)c1	inactive
CC(C)Cn1c(C2CC(=O)N(c3ccccc3Cl)C2)nc2ccccc21 (centres undefined)	inactive
CCc1nc2ccc(C(=O)N3CCN(c4cc(Cl)ccc4C)CC3)cc2nc1CC	inactive
CCOC(=O)c1c(C)[nH]c(C)c1C(=O)COC(=O)/C=C/c1cccc([N+](=O)[O-])c1	inactive
O=[N+]([O-])c1c(NCCO)cc(Sc2nc3ccccc3s2)c2nonc12	15.8 µM (active)
O=C(CSc1oc(-c2ccco2)nc1S(=O)(=O)c1ccc(Cl)cc1)c1ccccc1	inactive
CCOc1cc(C2c3c(-c4ccc(Br)cc4)n[nH]c3C(=O)N2c2ccc(Cl)cc2)ccc1O (centres undefined)	10 µM (active)
COc1cc(OC)c(N(C)C(=O)c2cc3c(=O)oc4ccccc4c3s2)cc1Cl	inactive
CCCCNC(=O)C1CCCN(c2nnc(C)c3c(C)n(-c4ccc(Cl)cc4)nc23)C1 (centres undefined)	inactive
CCOC(=O)c1c(C)[nH]c2c1-c1ccccc1C(=O)C2=O	1.26 µM (active)
CCc1ccc2oc(-c3ccc(NC(=O)c4cc5ccccc5o4)cc3)nc2c1	inactive
Cc1cccc(-c2nc3ccc(C(=O)NCCN4CCN(C)CC4)cc3nc2-c2cccc(C)c2)c1	12.6 µM (active)
CCCCOc1ccc(Cn2c(=O)oc3ccc(C)cc32)cc1OC	inactive

SMILES	Potency
CCCn1c(=N)n(CC(O)COc2ccccc2OC)c2ccccc21 (centres undefined)	inactive
CCCSc1ncc(Cl)c(C(=O)Nc2c(C(=O)Nc3ccccc3)oc3ccccc23)n1	inactive
Cc1ccc(OS(=O)Nc2cccc3nccnc23)cc1 (centres undefined)	15.8 µM (active)
C=C1CCN(C(CC(C)C)C(=O)N2CCOCC2)S(=O)(=O)c2ccccc21 (centres undefined)	inactive
OC(c1ccc(F)cc1)c1ncc(-c2cccc(C(F)(F)F)c2)[nH]1 (centres undefined)	inactive
CN(C(=O)CSc1nc2ccc(NC(=O)COc3ccccc3)cc2s1)c1ccccc1	inactive
COc1ccccc1CNC(=O)CS(=O)(=O)c1cccc2nsnc12	inactive
Cc1nc2c(c(C)nn2-c2ccccc2)c(C)c1CCC(=O)NCCc1ccc(Cl)cc1	inactive
CN(C)CCCN(C(=O)c1ccc(S(=O)(=O)N2CCCCCC2)cc1)c1nc2ccc(Br)cc2s1	22.4 µM (active)
CCn1c(=O)c2cc(C(=O)NCCc3ccc(Cl)cc3)sc2c2ccccc21	inactive
CCc1nnc(NS(=O)(=O)c2ccc(N=Cc3c(C)[nH]n(-c4ccc(C)cc4)c3=O)cc2)s1	8.91 µM (active)
CC(=O)c1cc(CN2CCC(C(=O)Nc3cccc(-c4cscn4)c3)CC2)cs1	inactive
O=c1c2cc(Br)ccc2nc(-c2cccc(Cl)c2)n1O	15.8 µM (active)
CCc1ccc2nc(N(CCCN(C)C)C(=O)c3ccc4c(c3)OCCO4)sc2c1	11.2 µM (active)
CCOC(=O)c1ccc(NC(=O)c2nc(SCc3ccc(F)cc3)ncc2Cl)cc1	inactive
CCc1ccc(OCC(O)CN2CCN(CCO)CC2)cc1 (centres undefined)	inactive
CCc1ccccc1NC(=O)c1ccc2nc(CCc3ccccc3)oc2c1	inactive
COc1ccc(-c2nnc(SC(=O)N3c4ccccc4Sc4ccccc43)o2)cc1	11.2 µM (active)
Cc1ccccc1CN1CCC(CNC(=O)c2cc3ccc4cccnc4c3[nH]2)CC1	12.6 µM (active)
CCOc1ccc(CNC(=O)C2CCCN(c3nnc(C)c4c(C)n(-c5ccccc5)nc34)C2)cc1 (centres undefined)	inactive and 12.6 µM (active)
FC(F)(F)c1cc(Nc2nc3ccccc3c3nncn23)ccc1Cl	inactive

SMILES	Potency
Cc1ccc(-c2cnc(C3CC3)o2)cc1S(=O)(=O)Nc1cccc(C)c1C	inactive
Nc1nc(N)c(N=O)c(N)n1	inactive
CN(C)c1ccc(/C=C/c2sc3ccccc3[n+]2C)cc1	inactive
Cc1cccc(-n2ncc(C(=O)N3CCN(c4ccc(Cl)cc4)CC3)c2C2CCN(C(=O)OC(C)(C)C)CC2)c1	inactive
Nc1ccc(Nc2ccccc2)cc1	12.6 µM (active)
O=C(CCl)Nc1cccc(CP(=O)(c2ccccc2)c2ccccc2)c1	15.8 µM (active)
O=c1cc(-c2ccccc2)n2c(SCc3ccccc3)nnc2[nH]1	inactive
COC(=O)CC1Oc2ccccc2-n2cc(-c3ccccc3)nc21 (centres undefined)	inactive
COc1ccc(C(CCN2CCOCC2)c2c(OC)cc(OC)c3c2OC(=O)CC3c2ccc(OC)cc2)cc1 (centres undefined)	inactive
O=C1NC(Nc2nc3ccccc3s2)(C(F)(F)F)C(=O)N1C1CCCCC1 (centres undefined)	11.2 µM (active)
Cc1ccc(C)c(N2CCN(Cc3nnc(-c4ccccc4)o3)CC2)c1	inactive
CN(C)S(=O)(=O)c1ccc(C(=O)N(Cc2cccnc2)c2nc3c(F)cc(F)cc3s2)cc1	inactive
COc1ccc(/C=C/c2ccnc3ccccc23)cc1OC	inactive
Cn1c(SCC(=O)Nc2cccc(NC(=O)c3cccs3)c2)nnc1-c1ccncc1	inactive
N#Cc1ccc[n+](CC(=O)c2ccc(F)cc2)c1	inactive
Fc1ccc(CSc2nc(NCc3ccccc3)c3ccccc3n2)cc1	inactive
CCn1c2ccccc2c2nnc(SCC(=O)O)nc21	inactive
COc1ccccc1N1CCN(c2ncnc3onc(-c4cccc(Cl)c4)c23)CC1	inactive
CCCCC(CCCC)c1ccc(C=Nc2ccc(/C=C/c3ccnc4ccccc34)cc2)cc1	inactive
CCOc1ccc(-c2n[nH]c3c2C(c2ccccc2OC)N(c2ccc(Br)cc2)C3=O)cc1 (centres undefined)	inactive
Cc1csc[n+]1CCC1CCCCC1	inactive

SMILES	Potency
O=C(COc1ccc(-c2ccccc2)cc1)NN=C1CCCC1	inactive
CCC(C)CN1CCC(CO)(Cc2ccccc2Cl)CC1 (centres undefined)	inactive
O=C(C[n+]1ccncc1)c1ccc2c(c1)CCCC2	inactive
OCc1cnc(SCc2ccc(F)cc2)n1Cc1ccc(F)cc1	inactive
CCc1ccccc1N(C)C(=O)C1CCCN(c2ncnc3onc(-c4ccc(F)cc4)c23)C1 (centres undefined)	inactive
COC(=O)c1ccc(-c2nc3cc(NC(C)=O)ccc3o2)cc1	inactive
C(=Nc1ccc(/C=C/c2ccnc3ccccc23)cc1)Nc1ccc(/C=C/c2ccnc3ccccc23)cc1	inactive
Cc1sc2ncn(CC(=O)N3CCN(c4ccc(F)cc4)CC3)c(=O)c2c1S(=O)(=O)N1CCN(c2ncccn2)CC1	inactive
COCCCNC(=O)c1c(NC(=O)c2cc(=O)c3cc(C)c(C)cc3o2)sc2c1CCCC2	inactive
COc1ccc(C)cc1Nc1nc2ccccc2c2nnc(C)n12	inactive
COc1ccc(C(=O)NCC(c2ccco2)N2CCc3ccccc32)cc1OC (centres undefined)	inactive
CO[C@H]1O[C@@H]2O[C@@]3(C)CC[C@@H]4[C@@H](C)CC[C@@H]([C@H]1C)[C@@]24OO3	inactive
O=C(Nc1cc(C(F)(F)F)ccc1Cl)c1ccc2c(c1)CCN2S(=O)(=O)c1ccccc1	inactive
Cc1cc(N2CCN(c3cccc(C(F)(F)F)c3)CC2)n2nc(-c3ccccc3)nc2n1	inactive
Cc1ccc(-c2nn(CCC(=O)Nc3ccc(Cl)c(Cl)c3)c(=O)c3ccccc23)cc1	inactive
NC(=O)Nc1ccc(/C=C/c2ccnc3ccccc23)cc1	inactive
Cc1ccc2c(c1)N(C(=O)Nc1ccc(Br)cc1F)CCO2	inactive
Fc1ccc(-c2nc(Nc3cccc(Cl)c3)nc3c2COc2ccccc2-3)cc1	inactive
CC(C)c1ccc(Cn2c(COc3ccccc3)nc3ccccc32)cc1	inactive
OC(CBr)C[n+]1cccc2cc(Br)ccc21 (centres undefined)	inactive
O=C(CSc1oc(-c2ccc(F)cc2)nc1S(=O)(=O)c1ccc(Br)cc1)NC1CCCCC1	inactive
